Results filed as inconclusive are left out. Unmarked numbers belong to inactive results. Activity calls are given as the source filed them. Calls follow the shape of the dose curve; as a rule, active = well fitted inhibition curve with a large enough effect; inconclusive = small, poorly fitted or top-dose-only effect; inactive = flat fitted curve, though single readings scatter. Peptide text beside a SMILES is read from it.
test system: CP265; assay: qHTS profiling for inhibitors of Plasmodium falciparum proliferation (AID 504749); also: nearly all actives have a fitted effect of over 60% in size;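 as to activity, negative = inhibition: 0% = DMSO vehicle and full inhibition = artemisinin control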; conditions: P. falciparum in erythrocytes, SYBR Green DNA, 72 h; series mostly up to 28.7 µM; activity, negative = inhibition: at the top concentration
In short: (§1)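 P. falciparum-infected erythrocytes (0.3% parasitemia, 2.5% hematocrit final) were exposed to compounds for 72 h at 37 C in 5% CO2, then lysed with SYBR Green buffer overnight at room temperature; parasite DNA fluorescence was normalized to artemisinin and DMSO controls.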
Potency is read from the fitted curve at half-maximal effect.

Row | Compound | Potency | activity, negative = inhibition
1 | C=C1C(=CC=C2CCC[C@@]3(C)[C@@H]2CC[C@H]3[C@H](C)CCCC(C)C)C[C@@H](O)C[C@@H]1O | 11.2 µM (active) | –
2 | O=C1C(=O)c2ncccc2-c2cccnc21 | 0.891 µM (active) | –
3 | O=CCCCC=O | – | -10.4%
4 | CCCCC(C)(O)C/C=C/[C@H]1[C@H](O)CC(=O)[C@@H]1CCCCCCC(=O)OC (stereo not given in full) | – | -1.51%
5 | CC(C)(C)C(=O)OCOC(=O)[C@@H]1N2C(=O)[C@@H](N=CN3CCCCCC3)[C@H]2SC1(C)C | – | 4.75% [at 12.8 µM]
6 | C[C@]12CCC(=O)C=C1CC[C@@H]1[C@@H]2[C@@H](O)C[C@@]2(C)[C@H]1CC[C@]2(O)C(=O)COP(=O)(O)O | – | -6.75%
7 | CCOc1ccc(N=Nc2ccc(N)cc2N)cc1 | – | -26.7%
8 | O=C(O)CCC(=O)C(=O)O | – | 0.0101%
9 | CC1=CCC(C(C)(C)O)CC1 (stereo not given) | – | 0.16%
10 | CO[C@H](C(=O)[C@@H](O)[C@@H](C)O)C1Cc2cc3cc(O[C@H]4C[C@@H](O[C@H]5C[C@@H](O)[C@H](O)[C@@H](C)O5)[C@@H](O)[C@@H](C)O4)c(C)c(O)c3c(O)c2C(=O)[C@H]1O[C@H]1C[C@@H](O[C@H]2C[C@@H](O[C@H]3C[C@](C)(O)[C@H](O)[C@@H](C)O3)[C@H](O)[C@@H](C)O2)[C@H](O)[C@@H](C)O1 (stereo not given in full) | 0.282 µM (active) | –
11 | CCCCCCC(O)C/C=C/CCCCCCCC(=O)O (stereo not given) | – | 4.35%
12 | Cc1ccccc1OCC(O)CNCCOc1ccc(C(N)=O)cc1 (stereo not given) | – | -0.0113%
13 | IC(I)I | – | 7.26%
14 | COC(F)(F)C(Cl)Cl | – | 2.46%
15 | Nc1c(N=Nc2ccc(-c3ccc(N=Nc4cc(S(=O)(=O)O)c5ccccc5c4N)cc3)cc2)cc(S(=O)(=O)O)c2ccccc12 | – | 0.448%
16 | Cc1cc(C(=O)NNCc2ccccc2)no1 | – | 0.225% [at 12.8 µM]
17 | CC1(C)C(C=C(Cl)Cl)C1C(=O)OCc1cccc(Oc2ccccc2)c1 (stereo not given) | – | -21.4%
18 | CCOC(C)=O | – | 1.9%
19 | Cc1c(C)c2c(c(C)c1O)CC[C@@](C)(CCC[C@@H](C)CCC[C@@H](C)CCCC(C)C)O2 | – | 0.697%
20 | CCCCCCCC(=O)O | – | 2.45%
21 | CC1(C)S[C@@H]2[C@H](NC(=O)[C@@H](NC(=O)N3CCNC3=O)c3ccccc3)C(=O)N2[C@H]1C(=O)O | – | -0.598% [at 12.8 µM]
22 | O=C(COc1ccc(Cl)cc1)OCCNC12CC3CC(CC(C3)C1)C2 | – | -17.7%
23 | O=C(O)c1cc(=O)c2c3nc4ccccc4oc-3cc(=O)c2[nH]1 | – | -20.7%
24 | C[C@]12O[C@H](C[C@]1(O)CO)n1c3ccccc3c3c4c(c5c6ccccc6n2c5c31)CNC4=O | 0.447 µM (active) | –
25 | C[C@@H]1CCC2[C@@H](C)[C@@H](O)O[C@@H]3O[C@@]4(C)CC[C@@H]1[C@@]23OO4 (stereo not given in full) | 0.0009 µM (active) | –
26 | CC(=O)N[C@@H](CC(=O)O)C(=O)N[C@@H](CCC(=O)O)C(=O)O (Ac-Asp-Glu-OH) | – | 3.34%
27 | COCC(=O)Nc1cc(Sc2ccccc2)ccc1N=C(NC(=O)OC)NC(=O)OC | – | 7.1%
28 | Nc1c(Br)cc(Br)cc1CNC1CCC(O)CC1 (stereo not given) | – | -11.1%
29 | NC(=O)c1ncn(C2OC(CO)C(O)C2O)n1 (stereo not given) | – | -11.4%
30 | COc1ccc2c3c1O[C@H]1C[C@@H](O)C=C[C@@]31CCN(C)C2 | – | 6.11%

test system: CP266; assay: as above; conditions: P. falciparum in erythrocytes, SYBR Green DNA, 72 h; series mostly up to 28.7 µM; activity, negative = inhibition: at the top concentration
In short: as §1

Row | Compound | activity, negative = inhibition | Potency
31 | C=C1C(=CC=C2CCC[C@@]3(C)[C@@H]2CC[C@H]3[C@H](C)CCCC(C)C)C[C@@H](O)C[C@@H]1O | -19.2% | –
32 | O=C1C(=O)c2ncccc2-c2cccnc21 | – | 0.849 µM (active)
33 | O=CCCCC=O | 6.83% | –
34 | CCCCC(C)(O)C/C=C/[C@H]1[C@H](O)CC(=O)[C@@H]1CCCCCCC(=O)OC (stereo not given in full) | -10.5% | –
35 | CC(C)(C)C(=O)OCOC(=O)[C@@H]1N2C(=O)[C@@H](N=CN3CCCCCC3)[C@H]2SC1(C)C | 5.02% [at 12.8 µM] | –
36 | C[C@]12CCC(=O)C=C1CC[C@@H]1[C@@H]2[C@@H](O)C[C@@]2(C)[C@H]1CC[C@]2(O)C(=O)COP(=O)(O)O | -0.562% | –
37 | CCOc1ccc(N=Nc2ccc(N)cc2N)cc1 | -0.677% | –
38 | O=C(O)CCC(=O)C(=O)O | 10.4% | –
39 | CC1=CCC(C(C)(C)O)CC1 (stereo not given) | 9.02% | –
40 | CO[C@H](C(=O)[C@@H](O)[C@@H](C)O)C1Cc2cc3cc(O[C@H]4C[C@@H](O[C@H]5C[C@@H](O)[C@H](O)[C@@H](C)O5)[C@@H](O)[C@@H](C)O4)c(C)c(O)c3c(O)c2C(=O)[C@H]1O[C@H]1C[C@@H](O[C@H]2C[C@@H](O[C@H]3C[C@](C)(O)[C@H](O)[C@@H](C)O3)[C@H](O)[C@@H](C)O2)[C@H](O)[C@@H](C)O1 (stereo not given in full) | – | 1.69 µM (active)
41 | CCCCCCC(O)C/C=C/CCCCCCCC(=O)O (stereo not given) | 0.808% | –
42 | Cc1ccccc1OCC(O)CNCCOc1ccc(C(N)=O)cc1 (stereo not given) | -1.78% | –
43 | IC(I)I | 3.99% | –
44 | COC(F)(F)C(Cl)Cl | -2.3% | –
45 | Nc1c(N=Nc2ccc(-c3ccc(N=Nc4cc(S(=O)(=O)O)c5ccccc5c4N)cc3)cc2)cc(S(=O)(=O)O)c2ccccc12 | -3.43% | –
46 | Cc1cc(C(=O)NNCc2ccccc2)no1 | -1.39% [at 12.8 µM] | –
47 | CC1(C)C(C=C(Cl)Cl)C1C(=O)OCc1cccc(Oc2ccccc2)c1 (stereo not given) | 3% | –
48 | CCOC(C)=O | 7.24% | –
49 | Cc1c(C)c2c(c(C)c1O)CC[C@@](C)(CCC[C@@H](C)CCC[C@@H](C)CCCC(C)C)O2 | 3.82% | –
50 | CCCCCCCC(=O)O | 6.91% | –
51 | CC1(C)S[C@@H]2[C@H](NC(=O)[C@@H](NC(=O)N3CCNC3=O)c3ccccc3)C(=O)N2[C@H]1C(=O)O | -12.8% [at 12.8 µM] | –
52 | O=C(COc1ccc(Cl)cc1)OCCNC12CC3CC(CC(C3)C1)C2 | 2.13% | –
53 | O=C(O)c1cc(=O)c2c3nc4ccccc4oc-3cc(=O)c2[nH]1 | -5.9% | –
54 | C[C@]12O[C@H](C[C@]1(O)CO)n1c3ccccc3c3c4c(c5c6ccccc6n2c5c31)CNC4=O | – | 0.675 µM (active)
55 | C[C@@H]1CCC2[C@@H](C)[C@@H](O)O[C@@H]3O[C@@]4(C)CC[C@@H]1[C@@]23OO4 (stereo not given in full) | – | 0.0076 µM (active)
56 | CC(=O)N[C@@H](CC(=O)O)C(=O)N[C@@H](CCC(=O)O)C(=O)O (Ac-Asp-Glu-OH) | -0.667% | –
57 | COCC(=O)Nc1cc(Sc2ccccc2)ccc1N=C(NC(=O)OC)NC(=O)OC | 2.27% | –
58 | Nc1c(Br)cc(Br)cc1CNC1CCC(O)CC1 (stereo not given) | -3.52% | –
59 | NC(=O)c1ncn(C2OC(CO)C(O)C2O)n1 (stereo not given) | -0.286% | –
60 | COc1ccc2c3c1O[C@H]1C[C@@H](O)C=C[C@@]31CCN(C)C2 | -2.35% | –
